Laboratory results as given in the supplement of paper PMC11383364.

test system: SUM149; experiment: percent difference in area under dose-response curve of relative cell number, RPMI vs HPLM; higher = drug relatively more effective in HPLM than RPMI (negative = less effective in HPLM); details: treatment time: 72 h; dose range: 10-point, 1 nM to 20 µM; media compared: RPMI vs HPLM

First: O=C(O)c1ccc2cc(-c3ccc(O)c(C45CC6CC(CC(C6)C4)C5)c3)ccc2c1
Second: Cc1ccc(C(=O)c2cc(O)c(O)c([N+](=O)[O-])c2)cc1 [Tolcapone]
The “percent difference in area under dose-response curve” value (“percent difference in area” below) of the first is lower: -15% for the first, -5.18% for the second.

First: COc1ccccc1-c1cc(Nc2cccc(CS(N)(=O)=O)c2)ncn1
Second: O=C(/C=C/c1cccc(S(=O)(=O)Nc2ccccc2)c1)NO [Belinostat]
The “percent difference in area” value of the first is higher: -3.21% for the first, -13% for the second.

Going from `Nc1cc(C(F)(F)F)c(-c2cc(N3CCOCC3)nc(N3CCOCC3)n2)cn1` to `CS(=O)(=O)N1CCN(Cc2cc3nc(-c4cccc5[nH]ncc45)nc(N4CCOCC4)c3s2)CC1`, the “percent difference in area” value falls from -2.14% to -4.07%.

Compared with `CC(=O)Nc1nc(C)c(-c2ccc(Cl)c(S(=O)(=O)NCCO)c2)s1`, `CC(C)C[C@H](NC(=O)CNC(=O)c1cc(Cl)ccc1Cl)B(O)O` is lower in “percent difference in area” value: -8.79% for the first, -12.2% for the second.

Compared with `Cn1cc(C2=C(c3ccc(Cl)cc3Cl)C(=O)NC2=O)c2ccccc21`, `CN1CCCN(C(=O)c2cccc(-c3ccc(/C=C4/C(=O)Nc5ccc(Cl)cc54)o3)c2)CC1` is lower in “percent difference in area” value: -0.391% for the first, -26.8% for the second.

Compared with `Clc1ccc(C(c2ccccc2Cl)C(Cl)Cl)cc1` (centres undefined) [Mitotane], `O=C(/C=C/c1ccc2ccccc2n1)c1ccncc1` is higher in “percent difference in area” value: -3.24% for the first, 7.96% for the second.

First: Cc1ccc(C)c(Oc2ccncc2C(=O)N2CCN(C3CC3)c3ccccc32)c1
Second: O=C(/C=C/c1cccnc1)NCCCCC1CCN(C(=O)c2ccccc2)CC1
The “percent difference in area” value of the first is higher: -4.99% for the first, -32.8% for the second.

Going from `NC(=O)Nc1cc(-c2cccc(F)c2)sc1C(=O)N[C@H]1CCCNC1` to `COc1cc2nccc(Oc3ccc(NC(=O)NC4CC4)c(Cl)c3)c2cc1C(N)=O`, the “percent difference in area” value rises from -2.68% to 5.17%.

Compared with `CCOc1ccn(-c2ccc(F)cc2)c(=O)c1C(=O)Nc1ccc(Oc2ccnc(N)c2Cl)c(F)c1`, `CNC(=O)c1cc(Oc2ccc(NC(=O)Nc3ccc(Cl)c(C(F)(F)F)c3)cc2)ccn1` [Sorafenib] is higher in “percent difference in area” value: -1.99% for the first, 2.21% for the second.

Compared with `N#Cc1c(NC(=O)c2cccc3ccccc23)sc2c1CCCC2` [JNK_Inhibitor_IX], `CN(C)Cc1ccc(-c2nc3cccc4c3n2CCNC4=O)cc1` is higher in “percent difference in area” value: -13.1% for the first, -5.91% for the second.

First: CN(c1ncccc1CNc1nc(Nc2ccc3c(c2)CC(=O)N3)ncc1C(F)(F)F)S(C)(=O)=O
Second: CN1CCN(c2cccc(Nc3nc4c(-c5ccc(S(C)(=O)=O)cc5)cccn4n3)c2)CC1
The “percent difference in area” value of the first is lower: -16.2% for the first, -13.7% for the second.

First: CC[C@]1(O)C[C@H]2CN(CCc3c([nH]c4ccccc34)[C@@](C(=O)OC)(c3cc4c(cc3OC)N(C=O)[C@H]3[C@@](O)(C(=O)OC)[C@H](OC(C)=O)[C@]5(CC)C=CCN6CC[C@]43[C@@H]65)C2)C1 [Vincristine]
Second: CCC1=C[C@@H]2CN(C1)Cc1c([nH]c3ccccc13)[C@@](C(=O)OC)(c1cc3c(cc1OC)N(C)[C@H]1[C@@](O)(C(=O)OC)[C@H](OC(C)=O)[C@]4(CC)C=CCN5CC[C@]31[C@@H]54)C2 [Vinorelbine_Tartrate]
The “percent difference in area” value of the first is higher: -16.7% for the first, -41% for the second.

Compared with `COc1cc2ncnc(Nc3ccc(F)c(Cl)c3)c2cc1NC(=O)/C=C/CN1CCCCC1` [Dacomitinib], `CC(C)(C)c1cc(NC(=O)Nc2ccc(-c3cn4c(n3)sc3cc(OCCN5CCOCC5)ccc34)cc2)no1` [Quizartinib] is higher in “percent difference in area” value: -9.71% for the first, -0.334% for the second.

First: CN[C@H]1CN(c2ccc3c(=O)c(C(=O)O)cn(-c4nccs4)c3n2)C[C@@H]1OC [Voreloxin]
Second: CN1CC[C@H](c2c(O)cc(O)c3c(=O)cc(-c4ccccc4Cl)oc23)[C@H](O)C1 [Flavopiridol]
The “percent difference in area” value of the first is lower: -18% for the first, -2.56% for the second.

Going from `COc1ncc(-c2ccc3nccc(-c4ccnnc4)c3c2)cc1NS(=O)(=O)c1ccc(F)cc1F` to `CN(CC(=O)N(Cc1ccc(C2CCCCC2)cc1)c1ccc(C(=O)O)cc1)S(=O)(=O)c1c(F)c(F)c(F)c(F)c1F`, the “percent difference in area” value rises from -12.4% to 3.06%.

First: CC(C)Oc1ccc(C(=O)N[C@H](CNC(=O)CN(C)C)Cc2ccc(-c3cn4cccc([C@H](C)O)c4n3)cc2)cc1Cl
Second: CCN(CC)CCCCNc1ncc2cc(-c3cc(OC)cc(OC)c3)c(NC(=O)NC(C)(C)C)nc2n1
The “percent difference in area” value of the first is lower: -23.9% for the first, 1.69% for the second.

Compared with `Nc1nc(=S)c2[nH]cnc2[nH]1` [6_Thioguanine], `C[C@H]1[C@H](OC(=O)CCC(=O)O)O[C@@H]2O[C@@]3(C)CC[C@H]4[C@H](C)CC[C@@H]1[C@@]24OO3` [Artesunate] is higher in “percent difference in area” value: -37.9% for the first, -1.87% for the second.
